Laboratory results reported in the supplement of paper PMC11732987, “Enantioselective OTUD7B fragment discovery through chemoproteomics screening and high-throughput optimisation” (Communications Chemistry, 2025).

Key:
Assay in all cases: log2 ratio of Biotin-Ahx-Ub-VS probe labelling (fragment/DMSO); higher = less target engagement (more negative = stronger competition), active = hit call of the paper (q ≤ 0.05, log2 ratio ≤ -1)
Conditions in all cases: compound concentration: 200 uM; treatment time: 3 h
[1] = target: T1, USP42 (UniProt Q9H9J4)
T1 sequence (whole entry): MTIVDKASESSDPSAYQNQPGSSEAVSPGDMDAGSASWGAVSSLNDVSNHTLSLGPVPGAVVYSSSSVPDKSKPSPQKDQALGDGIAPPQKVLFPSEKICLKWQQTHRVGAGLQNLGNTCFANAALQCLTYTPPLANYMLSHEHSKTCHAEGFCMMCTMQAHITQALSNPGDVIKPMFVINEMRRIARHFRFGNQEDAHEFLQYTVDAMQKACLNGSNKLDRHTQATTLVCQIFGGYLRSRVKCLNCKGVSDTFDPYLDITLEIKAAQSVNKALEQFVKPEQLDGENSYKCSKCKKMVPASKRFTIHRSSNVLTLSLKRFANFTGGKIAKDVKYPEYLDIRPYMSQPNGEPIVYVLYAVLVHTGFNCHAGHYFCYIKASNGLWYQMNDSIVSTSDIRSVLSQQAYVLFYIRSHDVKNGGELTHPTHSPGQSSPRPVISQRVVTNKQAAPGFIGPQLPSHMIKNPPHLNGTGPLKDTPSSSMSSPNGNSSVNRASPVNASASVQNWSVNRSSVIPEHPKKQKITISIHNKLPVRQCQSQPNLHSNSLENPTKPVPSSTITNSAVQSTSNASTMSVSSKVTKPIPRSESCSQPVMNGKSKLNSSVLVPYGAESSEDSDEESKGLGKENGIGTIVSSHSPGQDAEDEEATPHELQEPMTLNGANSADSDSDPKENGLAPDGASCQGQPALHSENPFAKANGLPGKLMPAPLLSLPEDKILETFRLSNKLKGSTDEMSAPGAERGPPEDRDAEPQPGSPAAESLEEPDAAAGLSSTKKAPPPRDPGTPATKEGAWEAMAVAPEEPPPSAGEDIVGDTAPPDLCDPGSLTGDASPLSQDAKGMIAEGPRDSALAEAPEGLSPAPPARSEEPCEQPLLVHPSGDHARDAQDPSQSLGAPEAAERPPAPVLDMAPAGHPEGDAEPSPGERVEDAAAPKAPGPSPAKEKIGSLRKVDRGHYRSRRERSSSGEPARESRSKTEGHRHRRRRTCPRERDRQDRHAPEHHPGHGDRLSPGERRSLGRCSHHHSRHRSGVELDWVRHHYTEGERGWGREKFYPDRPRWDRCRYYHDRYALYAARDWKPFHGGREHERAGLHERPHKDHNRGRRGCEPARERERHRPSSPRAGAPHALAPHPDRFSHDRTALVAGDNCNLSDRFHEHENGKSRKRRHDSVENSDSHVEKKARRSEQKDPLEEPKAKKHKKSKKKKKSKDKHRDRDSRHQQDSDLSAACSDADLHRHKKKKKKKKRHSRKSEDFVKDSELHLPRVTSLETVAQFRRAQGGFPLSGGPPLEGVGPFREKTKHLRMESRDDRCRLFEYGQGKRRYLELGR
In short: (§1)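 Labelled DUBs from HEK293T lysate were NeutrAvidin-enriched, digested with LysC and trypsin, and run by diaPASEF LC-MS/MS. Before that, each 495 µg sample in Tris/CHAPS/IGEPAL buffer with protease inhibitors was treated in triplicate with fragment at 200 µM or vehicle for 3 h, then with Biotin-Ahx-Ub-VS at 0.5 µM final for 1 h. Values are average log2 ratios of fragment over vehicle by unpaired t-test, based on global-median-normalised Spectronaut label-free quantities from proteins with ≥2 unique peptides.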

[2] = target: USP46 (UniProt P62068)
USP46, sequence (P62068 whole entry): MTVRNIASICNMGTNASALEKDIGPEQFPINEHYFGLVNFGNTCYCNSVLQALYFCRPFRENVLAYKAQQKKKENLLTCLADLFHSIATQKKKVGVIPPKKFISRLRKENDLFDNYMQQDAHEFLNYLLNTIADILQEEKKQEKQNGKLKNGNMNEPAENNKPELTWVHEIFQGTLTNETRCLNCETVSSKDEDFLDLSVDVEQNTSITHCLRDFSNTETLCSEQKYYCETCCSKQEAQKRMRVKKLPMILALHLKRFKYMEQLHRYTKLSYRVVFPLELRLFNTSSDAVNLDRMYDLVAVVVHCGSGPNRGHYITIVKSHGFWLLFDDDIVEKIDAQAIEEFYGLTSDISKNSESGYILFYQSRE
In short: as §1

[3] = target: T2, USP47 (UniProt Q96K76)
T2 sequence (whole entry): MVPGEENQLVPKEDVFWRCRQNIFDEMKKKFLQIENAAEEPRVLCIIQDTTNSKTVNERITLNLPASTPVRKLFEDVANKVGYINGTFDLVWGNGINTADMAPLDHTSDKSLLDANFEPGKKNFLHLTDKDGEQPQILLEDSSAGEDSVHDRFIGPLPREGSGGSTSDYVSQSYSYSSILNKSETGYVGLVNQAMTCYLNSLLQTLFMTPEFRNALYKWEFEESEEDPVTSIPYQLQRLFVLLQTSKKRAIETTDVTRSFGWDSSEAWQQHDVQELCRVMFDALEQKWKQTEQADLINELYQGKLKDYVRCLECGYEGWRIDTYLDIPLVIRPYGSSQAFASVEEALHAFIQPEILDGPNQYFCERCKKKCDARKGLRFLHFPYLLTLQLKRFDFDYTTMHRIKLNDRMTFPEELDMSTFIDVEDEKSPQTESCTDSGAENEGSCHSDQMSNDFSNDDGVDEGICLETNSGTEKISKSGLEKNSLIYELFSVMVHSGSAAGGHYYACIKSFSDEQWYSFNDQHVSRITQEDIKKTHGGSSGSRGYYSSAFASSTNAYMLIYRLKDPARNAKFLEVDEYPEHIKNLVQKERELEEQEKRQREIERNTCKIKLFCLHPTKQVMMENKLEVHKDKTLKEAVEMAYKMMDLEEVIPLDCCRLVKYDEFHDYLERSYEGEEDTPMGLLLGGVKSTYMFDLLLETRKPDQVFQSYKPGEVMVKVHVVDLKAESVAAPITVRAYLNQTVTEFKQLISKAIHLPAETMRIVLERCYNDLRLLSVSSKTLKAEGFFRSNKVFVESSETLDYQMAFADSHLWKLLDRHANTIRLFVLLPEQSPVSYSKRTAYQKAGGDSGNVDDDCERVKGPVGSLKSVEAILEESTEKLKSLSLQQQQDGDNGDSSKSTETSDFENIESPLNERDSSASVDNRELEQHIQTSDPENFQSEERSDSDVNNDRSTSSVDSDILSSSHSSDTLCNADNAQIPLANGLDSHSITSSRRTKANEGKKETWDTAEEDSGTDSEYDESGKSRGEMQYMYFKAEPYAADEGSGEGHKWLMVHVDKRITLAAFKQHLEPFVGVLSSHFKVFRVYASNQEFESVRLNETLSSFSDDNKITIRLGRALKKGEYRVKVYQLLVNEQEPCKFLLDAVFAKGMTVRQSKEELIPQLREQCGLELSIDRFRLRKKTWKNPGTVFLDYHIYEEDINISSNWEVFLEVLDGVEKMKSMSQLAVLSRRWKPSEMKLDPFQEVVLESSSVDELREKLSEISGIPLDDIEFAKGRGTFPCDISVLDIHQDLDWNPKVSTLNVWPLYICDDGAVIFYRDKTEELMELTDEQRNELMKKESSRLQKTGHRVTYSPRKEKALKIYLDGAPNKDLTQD
In short: as §1

[4] = target: T3, USP48 (UniProt Q86UV5)
T3 sequence (whole entry): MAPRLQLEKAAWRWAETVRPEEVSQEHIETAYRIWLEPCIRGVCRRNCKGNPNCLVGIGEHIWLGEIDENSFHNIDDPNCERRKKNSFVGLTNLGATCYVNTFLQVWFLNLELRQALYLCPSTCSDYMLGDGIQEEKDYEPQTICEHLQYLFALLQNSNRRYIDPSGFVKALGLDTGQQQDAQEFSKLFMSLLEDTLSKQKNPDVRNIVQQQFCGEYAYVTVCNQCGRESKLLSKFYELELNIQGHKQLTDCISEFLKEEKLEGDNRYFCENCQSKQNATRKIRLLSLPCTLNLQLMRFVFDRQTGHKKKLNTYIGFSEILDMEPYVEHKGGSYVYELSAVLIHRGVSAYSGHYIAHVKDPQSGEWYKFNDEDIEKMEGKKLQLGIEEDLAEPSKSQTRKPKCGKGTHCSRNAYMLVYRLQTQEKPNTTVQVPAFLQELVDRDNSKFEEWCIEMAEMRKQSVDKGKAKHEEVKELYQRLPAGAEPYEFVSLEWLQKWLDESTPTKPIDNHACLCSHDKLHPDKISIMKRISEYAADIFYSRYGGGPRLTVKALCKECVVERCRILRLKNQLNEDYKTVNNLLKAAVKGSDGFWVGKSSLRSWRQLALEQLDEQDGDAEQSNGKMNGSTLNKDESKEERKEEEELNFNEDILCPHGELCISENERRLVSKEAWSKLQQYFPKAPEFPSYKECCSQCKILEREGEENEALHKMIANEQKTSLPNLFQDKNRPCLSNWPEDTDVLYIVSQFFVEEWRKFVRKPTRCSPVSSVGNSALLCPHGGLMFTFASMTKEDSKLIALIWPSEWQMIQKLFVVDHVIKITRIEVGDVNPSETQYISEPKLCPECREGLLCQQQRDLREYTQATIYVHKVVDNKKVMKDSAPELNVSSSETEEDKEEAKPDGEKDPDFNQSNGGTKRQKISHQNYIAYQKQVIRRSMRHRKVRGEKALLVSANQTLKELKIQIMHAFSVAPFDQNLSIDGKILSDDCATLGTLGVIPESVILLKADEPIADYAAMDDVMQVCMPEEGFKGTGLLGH
In short: as §1

[5] = target: T4, USP5 (UniProt P45974)
T4 sequence (whole entry): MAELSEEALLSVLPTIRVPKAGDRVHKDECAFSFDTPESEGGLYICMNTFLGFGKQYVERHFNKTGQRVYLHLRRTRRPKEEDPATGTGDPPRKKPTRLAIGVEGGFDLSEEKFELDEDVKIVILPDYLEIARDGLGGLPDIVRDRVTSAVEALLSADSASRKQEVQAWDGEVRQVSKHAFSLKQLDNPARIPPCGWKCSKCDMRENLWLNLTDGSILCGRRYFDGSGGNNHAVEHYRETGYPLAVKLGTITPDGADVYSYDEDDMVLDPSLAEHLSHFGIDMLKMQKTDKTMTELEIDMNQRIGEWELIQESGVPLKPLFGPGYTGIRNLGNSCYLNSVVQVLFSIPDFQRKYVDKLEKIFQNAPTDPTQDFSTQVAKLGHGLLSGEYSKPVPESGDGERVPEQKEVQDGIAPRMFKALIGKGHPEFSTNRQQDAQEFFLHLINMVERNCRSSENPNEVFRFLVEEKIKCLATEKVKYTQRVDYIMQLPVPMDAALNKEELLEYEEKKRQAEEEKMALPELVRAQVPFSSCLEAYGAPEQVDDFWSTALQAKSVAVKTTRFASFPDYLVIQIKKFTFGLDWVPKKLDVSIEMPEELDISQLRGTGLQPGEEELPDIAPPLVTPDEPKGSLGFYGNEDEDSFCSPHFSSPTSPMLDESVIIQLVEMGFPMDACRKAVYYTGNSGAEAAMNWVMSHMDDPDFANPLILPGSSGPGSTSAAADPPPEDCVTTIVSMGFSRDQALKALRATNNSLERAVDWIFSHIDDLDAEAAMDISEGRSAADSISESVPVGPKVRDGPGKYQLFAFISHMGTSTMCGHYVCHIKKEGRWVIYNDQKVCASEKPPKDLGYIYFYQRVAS
In short: as §1

[6] = target: USP54 (UniProt Q70EL1)
USP54, sequence (Q70EL1 whole entry): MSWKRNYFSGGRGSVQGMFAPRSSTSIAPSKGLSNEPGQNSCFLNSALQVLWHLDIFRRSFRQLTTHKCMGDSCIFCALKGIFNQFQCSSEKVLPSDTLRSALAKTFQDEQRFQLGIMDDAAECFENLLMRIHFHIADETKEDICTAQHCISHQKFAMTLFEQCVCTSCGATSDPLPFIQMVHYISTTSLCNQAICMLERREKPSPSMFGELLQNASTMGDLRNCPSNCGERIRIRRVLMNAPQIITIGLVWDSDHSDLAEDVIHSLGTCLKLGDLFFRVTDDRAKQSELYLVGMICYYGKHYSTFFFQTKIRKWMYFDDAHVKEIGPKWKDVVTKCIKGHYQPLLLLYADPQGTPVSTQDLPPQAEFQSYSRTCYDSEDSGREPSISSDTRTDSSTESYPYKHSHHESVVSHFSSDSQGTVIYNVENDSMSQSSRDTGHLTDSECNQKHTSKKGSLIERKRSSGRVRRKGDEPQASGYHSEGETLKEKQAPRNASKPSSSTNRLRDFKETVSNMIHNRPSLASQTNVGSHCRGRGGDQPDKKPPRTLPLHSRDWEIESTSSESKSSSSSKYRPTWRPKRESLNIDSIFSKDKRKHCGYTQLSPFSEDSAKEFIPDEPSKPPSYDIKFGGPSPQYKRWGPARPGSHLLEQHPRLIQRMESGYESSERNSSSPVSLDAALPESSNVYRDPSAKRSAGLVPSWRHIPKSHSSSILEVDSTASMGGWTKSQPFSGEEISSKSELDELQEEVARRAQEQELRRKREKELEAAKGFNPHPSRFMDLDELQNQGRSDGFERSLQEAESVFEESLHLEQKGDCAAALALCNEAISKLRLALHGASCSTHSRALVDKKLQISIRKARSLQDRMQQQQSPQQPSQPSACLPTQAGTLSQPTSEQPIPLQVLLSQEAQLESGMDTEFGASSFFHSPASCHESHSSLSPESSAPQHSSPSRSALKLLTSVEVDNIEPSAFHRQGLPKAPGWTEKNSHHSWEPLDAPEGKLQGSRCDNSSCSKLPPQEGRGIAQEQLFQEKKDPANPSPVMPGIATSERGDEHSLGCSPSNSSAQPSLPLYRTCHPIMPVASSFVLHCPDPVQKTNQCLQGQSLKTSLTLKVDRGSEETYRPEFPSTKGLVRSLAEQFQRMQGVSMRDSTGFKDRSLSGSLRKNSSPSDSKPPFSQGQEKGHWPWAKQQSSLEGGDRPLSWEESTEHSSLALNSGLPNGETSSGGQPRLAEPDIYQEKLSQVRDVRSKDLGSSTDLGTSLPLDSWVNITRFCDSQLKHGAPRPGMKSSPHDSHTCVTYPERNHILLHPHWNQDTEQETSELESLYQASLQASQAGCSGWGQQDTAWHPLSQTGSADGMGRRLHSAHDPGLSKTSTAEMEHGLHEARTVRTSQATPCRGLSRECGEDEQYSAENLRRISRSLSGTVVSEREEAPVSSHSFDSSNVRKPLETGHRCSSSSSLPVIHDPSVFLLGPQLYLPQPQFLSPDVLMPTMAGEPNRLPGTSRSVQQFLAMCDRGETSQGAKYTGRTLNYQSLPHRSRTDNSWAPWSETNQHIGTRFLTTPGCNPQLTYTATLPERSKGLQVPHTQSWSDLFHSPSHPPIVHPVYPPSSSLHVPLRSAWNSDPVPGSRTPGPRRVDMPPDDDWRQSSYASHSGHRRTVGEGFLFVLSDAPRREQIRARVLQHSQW
In short: as §1

[7] = target: USP7 (UniProt Q93009)
USP7, sequence (Q93009 whole entry, looked up): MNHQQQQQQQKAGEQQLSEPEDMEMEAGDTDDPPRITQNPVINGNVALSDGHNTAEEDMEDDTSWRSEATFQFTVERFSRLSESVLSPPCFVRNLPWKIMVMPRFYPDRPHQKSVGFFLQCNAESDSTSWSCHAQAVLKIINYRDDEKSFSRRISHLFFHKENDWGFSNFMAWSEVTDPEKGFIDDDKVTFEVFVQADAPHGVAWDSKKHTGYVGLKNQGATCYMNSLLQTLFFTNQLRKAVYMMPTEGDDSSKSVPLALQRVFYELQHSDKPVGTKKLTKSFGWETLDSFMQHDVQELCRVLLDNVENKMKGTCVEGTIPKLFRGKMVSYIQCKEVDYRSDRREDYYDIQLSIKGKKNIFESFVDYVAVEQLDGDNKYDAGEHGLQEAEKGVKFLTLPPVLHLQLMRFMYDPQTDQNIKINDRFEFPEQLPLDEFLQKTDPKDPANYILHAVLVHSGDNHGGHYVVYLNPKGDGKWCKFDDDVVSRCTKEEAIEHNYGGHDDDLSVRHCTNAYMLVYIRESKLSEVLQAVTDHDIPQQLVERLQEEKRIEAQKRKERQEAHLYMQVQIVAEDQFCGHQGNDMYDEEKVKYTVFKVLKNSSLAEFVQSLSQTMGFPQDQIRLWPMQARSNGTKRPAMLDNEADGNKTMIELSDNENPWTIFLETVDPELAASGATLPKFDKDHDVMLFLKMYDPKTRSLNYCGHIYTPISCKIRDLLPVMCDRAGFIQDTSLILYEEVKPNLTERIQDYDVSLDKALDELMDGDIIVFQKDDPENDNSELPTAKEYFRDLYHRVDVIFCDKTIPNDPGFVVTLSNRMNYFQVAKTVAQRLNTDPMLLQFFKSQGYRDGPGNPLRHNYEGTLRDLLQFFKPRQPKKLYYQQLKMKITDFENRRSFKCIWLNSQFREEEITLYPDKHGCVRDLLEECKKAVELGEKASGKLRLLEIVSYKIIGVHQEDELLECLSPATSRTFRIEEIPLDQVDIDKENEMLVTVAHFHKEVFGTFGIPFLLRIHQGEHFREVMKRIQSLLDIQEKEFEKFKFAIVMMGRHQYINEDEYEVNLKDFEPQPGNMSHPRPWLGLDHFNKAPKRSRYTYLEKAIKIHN
In short: as §1

[8] = target: T5, USP8 (UniProt P40818)
T5 sequence (whole entry): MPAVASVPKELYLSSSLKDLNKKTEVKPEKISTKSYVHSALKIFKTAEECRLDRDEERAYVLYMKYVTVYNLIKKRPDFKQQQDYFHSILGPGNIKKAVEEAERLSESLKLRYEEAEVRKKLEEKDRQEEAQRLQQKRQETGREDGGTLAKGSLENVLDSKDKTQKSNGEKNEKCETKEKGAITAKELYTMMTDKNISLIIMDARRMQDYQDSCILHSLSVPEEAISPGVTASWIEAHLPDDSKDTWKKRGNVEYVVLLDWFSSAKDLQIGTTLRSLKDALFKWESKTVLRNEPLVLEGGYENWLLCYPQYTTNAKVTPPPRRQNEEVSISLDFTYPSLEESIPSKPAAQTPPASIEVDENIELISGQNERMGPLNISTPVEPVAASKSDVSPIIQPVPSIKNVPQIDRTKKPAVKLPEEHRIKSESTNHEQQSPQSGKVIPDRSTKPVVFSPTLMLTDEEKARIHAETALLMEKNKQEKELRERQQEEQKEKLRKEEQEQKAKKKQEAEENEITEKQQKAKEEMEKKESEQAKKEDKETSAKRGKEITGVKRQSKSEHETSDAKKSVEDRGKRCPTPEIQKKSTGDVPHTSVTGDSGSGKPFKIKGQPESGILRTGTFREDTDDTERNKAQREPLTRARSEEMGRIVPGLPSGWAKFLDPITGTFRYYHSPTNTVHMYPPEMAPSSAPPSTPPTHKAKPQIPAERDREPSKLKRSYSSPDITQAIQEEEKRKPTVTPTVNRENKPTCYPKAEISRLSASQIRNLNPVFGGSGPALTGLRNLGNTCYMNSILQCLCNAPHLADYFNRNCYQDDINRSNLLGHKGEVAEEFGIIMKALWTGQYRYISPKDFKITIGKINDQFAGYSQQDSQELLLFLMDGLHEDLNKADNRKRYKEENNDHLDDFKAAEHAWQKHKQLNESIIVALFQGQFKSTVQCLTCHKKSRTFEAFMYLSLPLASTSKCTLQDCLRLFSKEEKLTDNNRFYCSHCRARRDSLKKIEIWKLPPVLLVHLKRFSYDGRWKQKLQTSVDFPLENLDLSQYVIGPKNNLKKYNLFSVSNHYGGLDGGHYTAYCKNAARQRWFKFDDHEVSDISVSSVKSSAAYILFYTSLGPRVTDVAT
In short: as §1

Measured: log2 ratio of Biotin-Ahx-Ub-VS probe labelling

O=C(CCl)N1CCC(C(=O)N2CCCC2)CC1
inactive: [1] -0.161 | [2] 0.0393 | [3] -0.0567 | [4] 0.126 | [5] -0.266 | [6] -0.159 | [7] -0.543 | [8] -0.0342
